From PubChem BioAssay
In the library only some 19% were active in any assay of this set; here they are far more common.
TGFb SMAD3 inh = blocks TGF-b signaling. Potency, µM (titrated, usually from 46.1 µM), for the others: top-dose activity, negative = inhibition, usual class: inhibitors. HepG2 CAGA-GFP TGF-b/SMAD3 reporter, GFP fluorescence, 18 h; TGF-beta stimulated, 500 pg/mL final. 1.2% of 410,000 active; also: potency is read from the fitted curve at half-maximal effect; % is scaled to controls: 0 for no effect and ±100 for the full control effect; nearly all actives have a fitted effect of over 65% in size
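Read-out: total well GFP (ex488/em500-530) summed from mean per-cell fluorescence. Cells: HEPG2 CAGA-GFP, 1% FBS DMEM, 18 h at 37 degrees C with 500 pg/mL final TGF-beta. Unstimulated wells served as the full-inhibition control; stimulated DMSO wells = 0%.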
IL-1B inflam inh = inflammasome signaling inhibition, IL-1 beta readout | activity change, % at 57.5 µM | THP-1 LPS/ATP IL-1B secretion, AlphaLISA, 16 h; stronger effect = lower value | AID 743279 | 4.7% of 360,000 active; in the data active = activity change below about -50%; inconclusive = mostly about -30% to -49%; also: % is scaled to controls: 0 for no effect and ±100 for the full control effect
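Secreted IL-1B measured by AlphaLISA bead assay after 16 h compound exposure of THP-1 cells; compounds (final up to 57.5 uM) added 1 h before LPS (250 ng/mL) and ATP (1.25 mM) stimulation; lower signal means less secretion.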
HepG2 viability = kills HepG2 cells in TGF-b inhibitor counter-screen; HepG2 CAGA-GFP viability, ATP luminescence, 18 h; Potency, µM (titrated, usually from 46.1 µM), for the others: top-dose activity change, negative = cytotoxicity, most hits filed as cytotoxic; 0.76% of 410,000 active; AID 588856; also: potency is read from the fitted curve at half-maximal effect
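HepG2 CAGA-GFP cells (1000/well, DMEM with 1% FBS) received compound, then TGF-beta at 500 pg/mL final, and were incubated 18 hours at 37 degrees C. Viability was read by CellTiter-Glo luminescence. Media-only wells were set as complete cell-killing and DMSO as no toxicity.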
S-ASM inh = inhibitors of human secretory acid sphingomyelinase. P17405. placental ASM, HMU-PC fluorogenic substrate, 60 min. Potency, µM (series often up to 57.5 µM), for the others: at the highest dose activity change, negative = inhibition, usual class: inhibitors. 0.006% of 340,000 active. AID 504937; also: potency is read from the fitted curve at half-maximal effect
Target sequence (P17405 47-631 limits assumed): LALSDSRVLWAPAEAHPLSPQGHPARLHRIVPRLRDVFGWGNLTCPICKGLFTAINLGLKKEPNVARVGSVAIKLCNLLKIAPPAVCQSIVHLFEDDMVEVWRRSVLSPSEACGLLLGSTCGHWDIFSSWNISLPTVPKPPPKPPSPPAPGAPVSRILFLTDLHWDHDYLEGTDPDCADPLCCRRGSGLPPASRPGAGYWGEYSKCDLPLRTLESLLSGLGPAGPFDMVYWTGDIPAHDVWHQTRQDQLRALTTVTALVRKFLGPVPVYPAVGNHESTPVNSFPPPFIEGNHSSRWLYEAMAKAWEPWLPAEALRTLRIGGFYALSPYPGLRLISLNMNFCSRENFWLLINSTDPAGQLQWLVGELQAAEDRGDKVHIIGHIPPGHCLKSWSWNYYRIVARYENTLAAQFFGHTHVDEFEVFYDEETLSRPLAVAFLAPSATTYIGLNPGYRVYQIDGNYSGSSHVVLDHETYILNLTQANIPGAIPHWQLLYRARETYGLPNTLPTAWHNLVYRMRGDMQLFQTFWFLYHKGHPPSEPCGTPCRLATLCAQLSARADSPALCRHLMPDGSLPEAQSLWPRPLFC
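Human placenta-derived ASM enzyme was preincubated with compound for 10 minutes at room temperature, then given fluorogenic substrate HMU-PC0 (9 uM final) for 60 minutes at 37 °C; a pH 10 stop preceded fluorescence reading at Ex 386/Em 447 nm.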
DT40 TDP1 no CPT = qHTS for Inhibitors of human tyrosyl-DNA phosphodiesterase 1 (TDP1): qHTS in cells in absence of CPT; AID 686978, 2013; Potency, µM (titrated, usually from 46.2 µM), for inactives: top-dose activity change, negative = growth inhibition, actives largely listed as inhibitors; DT40 Tdp1-/- hTDP1 cells, no CPT, ATP luminescence, 48 h; 15% of 420,000 active; also: potency is read from the fitted curve at half-maximal effect; % is scaled to controls: 0 for no effect and ±100 for the full control effect; nearly all actives have a fitted effect of over 55% in size
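Growth kinetics read by CellTiter-Glo luminescence after ≥48 hr at 37 °C. Cells: DT40 Tdp1-/- stably carrying human TDP1, 400 per well, compound exposure in the absence of CPT (DMSO vehicle).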
TDP1 cell CPT = growth inhibition of DT40 Tdp1-/-;hTDP1 cells with camptothecin (screen for TDP1 inhibitors); chicken DT40 Tdp1-/-;hTDP1 cells + 20 nM CPT, ATP luminescence, 48 h; Potency, µM (highest dose often 46.2 µM), without a hit: top-dose activity change, negative = growth inhibition, hits mostly inhibitors; 12% of 420,000 active; AID 686979; also: potency is read from the fitted curve at half-maximal effect; % is scaled to controls: 0 for no effect and ±100 for the full control effect; nearly all actives have a fitted effect of over 55% in size
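Chicken DT40 Tdp1-/- cells stably complemented with human TDP1 were seeded at 400 cells/well in medium containing 20 nM camptothecin, exposed to pin-transferred compounds, and grown at 37 °C for at least 48 hr. Viability was read as ATP luminescence.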
The depositor's hits bear a star; ? = inconclusive; nt = not tested or not shown; ! = a repeat was not active; [ ] = remark or other dose. Unless noted, calls follow the shape of the dose curve; as a rule, active = well fitted curve in the direction sought with a large enough effect; inconclusive = small, poorly fitted or top-dose-only effect, or another doubt; inactive = no such curve, though single readings can be large; an effect the other way counts as inactive or inconclusive.

SMILES	TGFb SMAD3 inh	IL-1B inflam inh	HepG2 viability	S-ASM inh	DT40 TDP1 no CPT	TDP1 cell CPT
Cc1ccccc1-n1nc(C)c2c1NC(=O)CSC2c1ccccc1C(F)(F)F (stereo unspecified)	?	nt	-39%	nt	?	26µM*
COc1ccc(C(=O)C2CCCN(Cc3ccon3)C2)cc1OC (stereo unspecified)	5%	-14	-3%	7%	?	-20%
COC(=O)C1=C(c2ccccc2OCc2ccccc2)C[C@@H]2CC[C@H]1N2C(=O)NCc1ccc([N+](=O)[O-])cc1	-29%	-53*	-28%	9%	?	23µM*
COC(=O)[C@@H](Cc1ccccc1)N(Cc1ccccc1)S(=O)(=O)N(Cc1ccccc1)[C@H](Cc1ccccc1)C(=O)OC	?	6	-17%	4%	10µM*!	23µM*
COC(=O)N1CCC2(CCCN(C)C2)CC1	nt	nt	nt	nt	-20%	27%
O=[N+]([O-])c1cc(S(=O)(=O)/N=C(/c2ccccc2)N2CCOCC2)ccc1Cl	?	?	-22%	2%	?	?
CCS(=O)(=O)NCc1nnc2n1-c1ccc(Br)cc1C(c1ccccc1Cl)=NC2	-6%	12	-5%	-1%	-11%	-2%
COc1ccc(NC(=O)CCn2cnc3onc(-c4ccc(F)cc4)c3c2=O)cc1OC	?	nt	-20%	nt	2.9µM*	2.9µM*
CC1(C)S[C@H]2[C@@H](N)C(=O)N2[C@H]1C(=O)O	nt	nt	nt	nt	-14%	0%
C[C@@H]1CCC2[C@@H](C)C(=O)O[C@@H]3OC4(C)CCC1[C@@]23OO4 (stereo partly specified)	-17%	1	-18%	-1%	8.2µM*	4.1µM*
Cc1ccc(/C=C2\C(=O)NC(=S)N(c3ccc(F)cc3)C2=O)o1	3%	3	1%	-14%	15µM*	7.3µM*
COc1ccc(C(C)(C)C)cc1NC(=O)CCCn1c(=O)oc2ccccc21	-6%	-14	2%	-1%	?	-24%
OC(CN1CCC(c2c[nH]c3ccccc23)CC1)C(F)(F)F (stereo unspecified)	4%	-18	-19%	1%	-29%	-13%
Cc1cc(=O)oc2c3c(cc(OCC(=O)N4CCC[C@H]4C(=O)O)c12)OC(C)(C)CC3	1%	11	15%	107%	-4%	-7%
CCOP(=O)(CCP(=O)(OCC)OCC)OCC.C[CH2][Sn]([Cl])([Cl])[CH2]C	?	-100*	2%	1%	0.82µM*	0.73µM*
CCOC(=O)c1ccc(COC(=O)c2ccc(-c3nnc(-c4ccccc4)o3)cc2)o1	-2%	0	-19%	-7%	?	?
COC(=O)C1=C(c2ccc(OCc3ccccc3)cc2)C[C@@H]2CC[C@H]1N2C(=O)NCCc1ccc(F)cc1	-20%	0	-18%	nt	?	21µM*
Cc1ccc(C)c(NP(=O)(Oc2ccccc2)Oc2ccccc2)c1	?	?	-39%	-2%	16µM*	?
CCCCCCC(C)(C)c1ccc([C@@H]2C[C@H](O)CC[C@@H]2CCCO)c(O)c1	nt	nt	nt	nt	3µM*	19µM*
CCCOP(=O)(OCCC)c1nc(-c2ccccc2)oc1NCc1ccccc1	?	-116*	-51%	-8%	?	23µM*
O=C(Oc1ccccc1)N1CCC2(CCN(Cc3nccs3)CC2)CC1	nt	nt	nt	nt	?	-29%
COc1ccc2nc(N3CCN(C(=O)CS(=O)(=O)c4ccc(C)cc4)CC3)sc2c1	?	nt	-9%	nt	13µM*	12µM*
Cc1ccc(Cl)cc1NC(=O)Cn1c(=O)oc2cc(S(=O)(=O)N3CCCC3)ccc21	nt	nt	-38%	nt	9.2µM*	23µM*
Cc1cc(/C=C/c2ccnc3ccccc23)ccc1N(CCCl)CCCl	-9%	nt	-22%	nt	25µM*	?
CCCCOP(=O)(OCCCC)C(O)c1ccc(F)cc1 (stereo unspecified)	6%	1	-1%	3%	?	-7%
SMILES	TGFb SMAD3 inh	IL-1B inflam inh	HepG2 viability	S-ASM inh	DT40 TDP1 no CPT	TDP1 cell CPT
CCOC(=O)CNC(=O)N1Cc2cc(-c3cccc(F)c3)ccc2-n2nncc2C1	-28%	-15	1%	nt	-12%	-40%
Cc1ccsc1C(=O)C1CCCN(Cc2ccc(-n3cccn3)cc2)C1 (stereo unspecified)	?	-16	-35%	3%	15µM*	21µM*
COc1ccc(CNC(=O)c2sc(=O)n(Cc3ccc(C)cc3)c2C)cc1OC	-7%	-25	-3%	nt	16µM*	?
COc1ccc(C(=O)OCC2CN2c2cccc([N+](=O)[O-])c2)cc1 (stereo unspecified)	nt	25	nt	nt	-25%	?
CCCC12CN3CCN(CC(C3)/C1=N\NC(=O)c1ccncc1)C2	-19%	-2	6%	2%	-33%	-17%
C[C@]12CC[C@H]3[C@@H](CCC4=CC(=O)CC[C@@]43C)[C@@H]1CC[C@@H]2OC(=O)CCc1ccccc1	nt	nt	nt	nt	?	-13%[92.5 µM]
CC(C)C1C(=O)N2CCCC2[C@]2(O)O[C@@](NC(=O)[C@@H]3C=C4c5cccc6[nH]cc(c56)C[C@H]4N(C)C3)(C(C)C)C(=O)N12 (stereo partly specified)	nt	nt	nt	nt	?	9.4µM*
CC1CC(Cl)CCC1C(=O)OC(C)(C)C (stereo unspecified)	nt	nt	nt	nt	10%	11%
CCC1CN2CCc3cc(OC)c(OC)cc3C2CC1CC1NCCc2cc(OC)c(OC)cc21 (stereo unspecified)	nt	nt	nt	nt	0.15µM*	0.21µM*
Cn1c(=O)oc2cc(S(=O)(=O)N3CCC(C(=O)N4CCN(c5ccc(F)cc5)CC4)CC3)ccc21	-3%	7	-3%	-3%	9.2µM*	26µM*
CN(CCS(=O)(=O)c1ccc(Cl)cc1)Cc1cccnc1	6%	?	-22%	3%	?	-30%
Cn1ncc2c(NCc3ccc(F)cc3)ncnc21	0%	nt	3%	nt	?	?
Cc1ccc2c(c1)P(=O)(O)c1cc(C)ccc1O2	-13%	13	-1%	3%	6%	13%
CCCC[N+]12CCC(CC1)C(=C(c1ccccc1)c1ccccc1)C2	-9%	-4	-1%	5%	4.1µM*	4.6µM*
CCN(C[C@H]1N[C@@](CC)(C(=O)OC)[C@H]2C(=O)N(Cc3ccccc3)C(=O)[C@@H]12)S(=O)(=O)c1ccc(OC)cc1	-5%	-18	-5%	-4%	?	23µM*
O=c1[nH]c2ccccc2n1C1CCN(C(CCc2ccccc2)c2nnnn2-c2ccc3c(c2)OCCO3)CC1 (stereo unspecified)	?	?	-18%	nt	2.9µM*	3.7µM*
CCN(CC)CCNC(=O)c1nn(-c2ccc(C)cc2)c(=O)c2c1c1ccccc1n2C	-21%	-4	-5%	0%	21µM*	-14%
N#CC(C#N)=Cc1cccnc1	3%	-86*	-4%	0%	9.2µM*	9.2µM*
CNC(C)Cc1ccc2c(c1)OCO2 (stereo unspecified)	nt	nt	nt	nt	-14%[92.5 µM]	-26%[92.5 µM]
Cc1ccsc1C(=O)C1CCCN(Cc2cnc(N3CCCC3)s2)C1 (stereo unspecified)	-29%	9	-26%	-5%	18µM*	12µM*
